# Tested on: PPARg:RXRa (NR concentration 180 nM, RXRa partner concentration 90 nM)
# Test: PBM binding z-score (relative to random genomic background probes); higher = stronger binding; sequences stand for … in GC…GCGATTGACAGCGTAGAATGAAGG
# In short: (§1)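 Antibodies against each partner of ligand-free nuclear receptor dimers (one per run) detected binding on custom Agilent 4×180K protein-binding microarrays after 1 h incubation. The double-stranded probes had 34-nt variable regions carrying direct-repeat seeds, single-nucleotide variants, half-site ablations and random human genomic background sequences. Binding z-scores, from regression-normalized fluorescence, use the random background probes as reference.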
row,Sequence,PBM binding z-score
1,TCGAGTAGGTTACCAATGAGGCATTCAGCTTTCT,0.215
2,CCTAGTTGGTGAAGGTCACACACGCTATAGGTAC,2.32
3,CCTCGGAGGCCAACAGGAGGTCAGAGCTGCCAGA,0.0544
4,CCTACTGGGCCAAAGGTCATTGAATCCAATGCTC,11.2
5,AGTCAACGTTCACTAGGTAACGTAAGATTCAGCT,0.874
6,ACTATTAGTTGAGACGAGGGCAACCGATAGGTTG,0.774
7,GCATATAGTTAATACAAGGTGAAAGTCCGATTGT,0.801
8,TCTAGTTGGTCATAGGTCACACACTCGAAATGCG,8.97
9,TGTCAAAGTTCAAAGGTAACGTAAGTATCCACAC,8.46
10,CCTTACGGGTCACTAACAGGTTATAGCATTTGGA,3.61
11,CGAACTAGGTCAAGGACAGAGAATCTCCGCACGC,7.55
12,GGAACGAGGGCAAAGTTGATACCATCTGTCGACG,6.72
13,ATCGAAAGGTCGAAGGTGGGTATACCCACCCGAA,3.74
14,TAGCCTAGGTCATTCACGGGCCAGTATAGAAAGC,2.05
15,AATACAGGGTCATCGTAGGACAGAGTACGCACAG,6.66
16,TCATATAGTTAAACAGGTGAAAGTCCGTAAGTTA,1.25
17,CCAGACACGTGAGAAGGTAACTCAGCCTCGATTA,0.37
18,CATCCAAGGTCAATGCTAGGTCAGTGAAAGCATT,4.32
19,CCTACGGGGCCATCAGGTCATTGATATCAACGTT,1.25
20,CCTACTGGGCCAATGGTCATTGATTCCAATGCTC,4.15

row,Sequence,PBM binding z-score
1,AATACAGGGTCATCGTAGGCCAGAGTGCGCACAG,6.7
2,ATCTCTACGTAACCAAGTTCAGTGAATGCCGAAC,0.223
3,TATACAGGGTCAAAGGCCAGAGGACGAATGTCGA,8.38
4,TGAATGAGATTAAAGATCAGGGAACGTGGCGTCG,1.02
5,GATACAGGGTCAGCTAGAGGCCAGAGAATGGAAA,3.8
6,ATACCAAGGTGATCGTGAGCTCGTTGATACTAAC,0.373
7,CAAACTAGGTCAACGGAAGGTCAAAGTCCGCATG,9.03
8,CAGCCTAGGTCAGGGCCAGTATGGGAGGAACGTT,0.648
9,ACAGACCGGTGAGTGAAGGTAACTCAGCTGGACG,0.147
10,TCTTGTAGATCAACATGAGGTTAAGAAAGATCGA,0.344
11,TAGCCTCGGTCATGGGCCAGTATACCACGCGAAC,0.374
12,CCTACTGGGCGATCAGGTCATTGATATCAACGTT,0.524
13,CCATACAGGTGAGAAGGTAACTCAGCCTCGATTA,1.03
14,TTACCAAGGTGAAAGGTCGCTGATGCACGCCTTG,8.28
15,GCGACTGTGGCAAAGCAGGTTACCATAAGGTTGG,0.331
16,TGAATGAGGTTATACGATCAGGGAACGTTGCAAA,1.33
17,CCTAGCAGGCCAATCTGGGTCAATCAAGGCTTGA,1.49
18,GCTTACGGGGCAAAGGTTATAGCATGAATAGAAT,8.91
19,TCTTGTAGATCAACAGGAGGTTAAGGAAGATCGA,0.0349
20,TCAGACAGGTGAAGGTAACTAAGGTACGCAGTCG,0.892

# Tested on: PPARg:RXRa 270nM:90nM, anti-RXR (NR concentration 270 nM, RXRa partner concentration 90 nM)
# Test: as above
# In short: as §1
row,Sequence,PBM binding z-score
1,TCGAGTAGGTTACCAATGAGGCATTCAGCTTTCT,1.15
2,CCTAGTTGGTGAAGGTCACACACGCTATAGGTAC,3.03
3,CCTCGGAGGCCAACAGGAGGTCAGAGCTGCCAGA,0.339
4,CCTACTGGGCCAAAGGTCATTGAATCCAATGCTC,9.74
5,AGTCAACGTTCACTAGGTAACGTAAGATTCAGCT,0.511
6,ACTATTAGTTGAGACGAGGGCAACCGATAGGTTG,0.555
7,GCATATAGTTAATACAAGGTGAAAGTCCGATTGT,0.639
8,TCTAGTTGGTCATAGGTCACACACTCGAAATGCG,8.03
9,TGTCAAAGTTCAAAGGTAACGTAAGTATCCACAC,7.64
10,CCTTACGGGTCACTAACAGGTTATAGCATTTGGA,3.78
11,CGAACTAGGTCAAGGACAGAGAATCTCCGCACGC,6.28
12,GGAACGAGGGCAAAGTTGATACCATCTGTCGACG,6.85
13,ATCGAAAGGTCGAAGGTGGGTATACCCACCCGAA,3.99
14,TAGCCTAGGTCATTCACGGGCCAGTATAGAAAGC,2.19
15,AATACAGGGTCATCGTAGGACAGAGTACGCACAG,6.04
16,TCATATAGTTAAACAGGTGAAAGTCCGTAAGTTA,2.68
17,CCAGACACGTGAGAAGGTAACTCAGCCTCGATTA,-0.804
18,CATCCAAGGTCAATGCTAGGTCAGTGAAAGCATT,4.66
19,CCTACGGGGCCATCAGGTCATTGATATCAACGTT,1.88
20,CCTACTGGGCCAATGGTCATTGATTCCAATGCTC,5.51

row,Sequence,PBM binding z-score
1,AATACAGGGTCATCGTAGGCCAGAGTGCGCACAG,6.16
2,ATCTCTACGTAACCAAGTTCAGTGAATGCCGAAC,0.137
3,TATACAGGGTCAAAGGCCAGAGGACGAATGTCGA,7.61
4,TGAATGAGATTAAAGATCAGGGAACGTGGCGTCG,2.19
5,GATACAGGGTCAGCTAGAGGCCAGAGAATGGAAA,3.53
6,ATACCAAGGTGATCGTGAGCTCGTTGATACTAAC,-0.151
7,CAAACTAGGTCAACGGAAGGTCAAAGTCCGCATG,7.24
8,CAGCCTAGGTCAGGGCCAGTATGGGAGGAACGTT,0.825
9,ACAGACCGGTGAGTGAAGGTAACTCAGCTGGACG,-0.715
10,TCTTGTAGATCAACATGAGGTTAAGAAAGATCGA,1.66
11,TAGCCTCGGTCATGGGCCAGTATACCACGCGAAC,0.188
12,CCTACTGGGCGATCAGGTCATTGATATCAACGTT,1.26
13,CCATACAGGTGAGAAGGTAACTCAGCCTCGATTA,1.68
14,TTACCAAGGTGAAAGGTCGCTGATGCACGCCTTG,8.53
15,GCGACTGTGGCAAAGCAGGTTACCATAAGGTTGG,-0.377
16,TGAATGAGGTTATACGATCAGGGAACGTTGCAAA,1.79
17,CCTAGCAGGCCAATCTGGGTCAATCAAGGCTTGA,1.95
18,GCTTACGGGGCAAAGGTTATAGCATGAATAGAAT,8.3
19,TCTTGTAGATCAACAGGAGGTTAAGGAAGATCGA,1.22
20,TCAGACAGGTGAAGGTAACTAAGGTACGCAGTCG,2.34

# — the supplement of paper PMC6555819
